Source: PubChem BioAssay
Only a selection was taken, and hits are over-represented in it overall.
HIV RNase H inh-1 = blocks HIV-1 RNase H cleavage of RNA/DNA duplex | RT-RNase H RNA/DNA duplex cleavage, fluorescence | inhibition, % at 10 µM | P04585 | 1.9% of 65,000 active; in the data active = inhibition above about 50%
RmlCD inh mix = inhibitors of RmlC and RmlD coupled enzymes. RmlC/RmlD coupled enzyme inhibition, 384-well mixture HTS. inhibition, % at 5.5 µM. 0.39% of 110,000 active. AID 1532; in the data active = inhibition above about 30%, passing the limit was not always enough; inconclusive = no clear call, values can overlap the other calls
HIV RNase H inh-2 = confirmation of HIV-1 reverse transcriptase RNase H inhibitors; shares compounds with HIV RNase H inh-1; Recombinant RT RNase H, fluorescent RNA/DNA duplex cleavage; inhibition, % at 10 µM; 39% of 1,000 active; in the data active = inhibition above about 48%; inconclusive = no clear call, values can overlap the other calls
Each line names hits and unclear results; the compound was inactive in the other large screens (follow-up assays come after a bar, where shown).

CC(C)c1ccc(C2CC(=O)N3CN(C)CSC3=C2C#N)cc1 (configuration not stated)	HIV RNase H inh-1 73 | HIV RNase H inh-2 65
CN(CC(=O)Nc1sccc1C#N)C1CCCCC1	HIV RNase H inh-1 58
CCOC(=O)CCn1cc(F)c(=O)n(Cc2ccccc2)c1=O	none
CN(c1ccccc1C(=O)Nc1cccc(Cl)c1Cl)S(C)(=O)=O	none (no result: HIV RNase H inh-1)
COc1ccc(C2C=C(c3ccccc3)Nc3nc(NC(C)=O)nn32)cc1 (configuration not stated)	RmlCD inh mix 40 (no result: HIV RNase H inh-1)
CCC(C)NC(=O)C1CCN(S(=O)(=O)c2ccc(OC)cc2)CC1 (configuration not stated)	none (no result: HIV RNase H inh-1)
Oc1ccc(C(c2nnnn2C2CCCC2)N2CCc3ccccc3C2)cc1 (configuration not stated)	none
COc1ccccc1-c1nnc2n1N=C(c1ccc(O)c(O)c1)CS2	HIV RNase H inh-1 94 | HIV RNase H inh-2 58
CCOc1ccc(C(=O)Nc2ccccc2N2CCCC2)cc1	none (no result: HIV RNase H inh-1)
COC(C/C=C/[C@H](O)[C@H](C)OCc1ccccc1)OC	none (no result: HIV RNase H inh-1)
COc1ccc(CCNC(=O)c2cc3c(=O)n4cccc(C)c4nc3n(Cc3ccncc3)c2=N)cc1	none (no result: RmlCD inh mix)
COC(=O)c1ccc2c(=O)[nH]c(CN3c4ccccc4CC3C)nc2c1 (configuration not stated)	HIV RNase H inh-1 63.5 | HIV RNase H inh-2 61.4
Cc1ccc(Cn2c(SCC(C)C)nc3c2c(=O)n(C)c(=O)n3C)cc1	none
COc1ccc(NC(=O)N(CCN2CCCC2)Cc2cc3cc(OC)c(OC)cc3[nH]c2=O)cc1	none (no result: RmlCD inh mix)
CCOC(=O)C(C)n1cnc2c(nnn2Cc2ccc(C)cc2)c1=O (configuration not stated)	none
COCCNC(=O)c1cc2c(=O)n3cccc(C)c3nc2n(Cc2ccncc2)c1=N	RmlCD inh mix 40
CCCCC(CCC(=O)Nc1nccs1)C(=O)O (configuration not stated)	none (no result: HIV RNase H inh-1)
Cc1cccc2sc(NC(=O)C3CCCO3)nc12 (configuration not stated)	none
Oc1ccc(C[C@@H]2CNC(=S)N2CCCCC2CCCCC2)cc1	none (no result: HIV RNase H inh-1)
CC1(C)CC(=O)C=C(c2cccnc2)C1	none (no result: HIV RNase H inh-1)
Cc1ccc(NC(=O)CS(=O)(=O)c2c[nH]c3ccccc23)c(C)c1	none
COCCNC(=O)C1CC(c2ccc(C(F)(F)F)cc2)=NO1 (configuration not stated)	none (no result: HIV RNase H inh-1)
O=C(NCc1ccco1)c1cc(-c2ccccc2)nc2ccccc12	none (no result: HIV RNase H inh-1)
CCn1c(-c2ccccc2Cl)nn(CC(=O)Nc2ccc(OC)cc2)c1=S	none (no result: HIV RNase H inh-1)
CCC(=O)c1cc2c(C)cc(=O)oc2c(C)c1O	none
COc1cc2c(cc1OC)-c1nnc(-c3ccco3)n1C1(CCCC1)C2	none (no result: HIV RNase H inh-1)
COc1ccc(-c2ocnc2C(=O)Nc2ccccc2N2CCCCC2)cc1	HIV RNase H inh-1 76 | HIV RNase H inh-2 inactive
Cc1c(NC(=O)C(C)OC(=O)CC2Sc3ccccc3NC2=O)c(=O)n(-c2ccccc2)n1C (configuration not stated)	none
CCNc1nc(NC(C)C)nc(Oc2ccc(OCCOc3ccc(C)cc3)nn2)n1	none
Cc1cc(NC(=O)CSc2nc(C3CCCCC3)nc3ccccc23)no1	none
O=C(O)c1ccc2[nH]c3c(c2c1)CSCC3	HIV RNase H inh-1 66 | HIV RNase H inh-2 inactive
CCc1cc(=O)oc2c(CN3CCCC3)c(O)c(Cl)cc12	RmlCD inh mix 90
COC(=O)c1c(C)[nH]c(C(=O)C(C)Sc2nnc(-c3cc(OC)c(OC)c(OC)c3)o2)c1C (configuration not stated)	none
c1ccc2sc(SN3CCOCC3)nc2c1	HIV RNase H inh-1 79 | HIV RNase H inh-2 inactive
O=C(CCCCCn1c(=S)[nH]c2cc3c(cc2c1=O)OCO3)N1CCN(C(=O)c2ccco2)CC1	none
CCn1c(=O)cc(SCC(=O)N2CCN(c3ccccc3OC)CC2)c2ccccc21	HIV RNase H inh-1 70.8 | HIV RNase H inh-2 inactive
N#Cc1cc2c(nc1SCC(=O)Nc1sc3c(c1C#N)CCC3)CCCCC2	HIV RNase H inh-1 66 | HIV RNase H inh-2 inactive
CC(C)n1c(SCCCc2ccccc2)nc2c1c(=O)[nH]c(=O)n2C	HIV RNase H inh-1 56
CCc1cc2c(-c3ccccc3)cc(=O)oc2c(CN2CCOCC2)c1O	none
CCOC(=O)c1sc(Nc2ccccc2)nc1C	none (no result: HIV RNase H inh-1)
COc1ccc2c(c1)[nH]c1c(=O)n(CCCN3CCOCC3)cnc12	none (no result: HIV RNase H inh-1)
Cc1noc(NS(=O)(=O)c2ccc(NC(=O)CSc3nc4c(cc3C#N)CCCC4)cc2)c1C	none
COC(=O)c1cc(OC)c(OC)cc1NC(=S)N1CCN(c2ccccc2)CC1	none (no result: HIV RNase H inh-1)
Cc1cc(C(=O)CSc2nnc(-c3cccs3)n2Cc2ccccc2)c(C)n1C	none
CCc1c(C)c2cc(Cl)c(O)c(CN3CCCCC3)c2oc1=O	none
Cc1cc(C)cc(OCC(=O)Nc2nonc2NC(=O)COc2cc(C)cc(C)c2)c1	HIV RNase H inh-1 78.1 | HIV RNase H inh-2 66.6
COc1ccc(OC)c(/C=N/c2oc(-c3ccco3)c(-c3ccco3)c2C#N)c1	HIV RNase H inh-1 58 | HIV RNase H inh-2 66
CCOc1ccc(C2/C(=C(/O)c3ccc(Cl)cc3)C(=O)C(=O)N2CCCN(C)C)cc1OC (configuration not stated)	none (no result: RmlCD inh mix)
COc1ccc2ccccc2c1C1CC(=O)N2CN(C)CSC2=C1C#N (configuration not stated)	HIV RNase H inh-1 68 | HIV RNase H inh-2 inactive
N#CC1=C2SCN(c3ccccc3)CN2C(=O)CC1c1ccccc1Cl (configuration not stated)	HIV RNase H inh-1 67 | HIV RNase H inh-2 inactive
CCOC(=O)c1cnc(SCC(=O)Nc2cc(OC)cc(OC)c2)nc1N	none
Cc1c(NC(=O)Cn2cnc3c(=O)n(C)c(=O)n(C)c32)cccc1-c1nc2ccccc2o1	none (no result: RmlCD inh mix)
CCCCOC(=O)Nc1cccc(Cl)c1C	none (no result: HIV RNase H inh-1)
O=c1cc(CSc2nnc(-c3cccs3)n2Cc2ccccc2)nc2sc3ccccc3n12	HIV RNase H inh-1 51
COc1ccc2nc(SCC(=O)Nc3c(C)cccc3C)[nH]c2c1	none (no result: HIV RNase H inh-1)
Cc1oc(-c2ccc(F)cc2)cc1-c1nn2c(-c3ccoc3C)nnc2s1	HIV RNase H inh-1 63
COC(=O)Nc1nnc(-c2ccncc2)s1	HIV RNase H inh-1 67 | HIV RNase H inh-2 inconclusive
COc1ccc(CN(CCCN2CCOCC2)C(=O)Nc2ccccc2)cc1OC	none
Cc1noc(NS(=O)(=O)c2ccc(NC(=O)CSc3nc4c(cc3C#N)CCC4)cc2)c1C	HIV RNase H inh-1 78 | HIV RNase H inh-2 inconclusive
COc1ccc(Cc2nc(-c3ccc(-n4cccc4)cc3)no2)cc1OC	none
C=CCn1c(SCC(N)=O)nnc1-c1ccccc1O	none
CCOC(=O)c1sc(NC(=O)CSc2nc3c(cc2C#N)CCCCCC3)c(C#N)c1C	HIV RNase H inh-1 73 | HIV RNase H inh-2 inconclusive
COc1ccc(NC(=O)CSc2nnc(CNc3ccc(F)cc3)o2)c(OC)c1	none
COc1ccc(Cc2nc(-c3cccs3)no2)cc1OC	HIV RNase H inh-1 72 | HIV RNase H inh-2 inactive
